Assay results reported in PubChem BioAssay AID2006 (Sanford-Burnham Center for Chemical Genomics, 2009).
In all, about 290,000 compounds went through this assay and about 1,000 (0.34%) were called active. Cut-off read from the data, not from the text of the source: active = inhibition above about 50% (passing the limit was not always enough); inconclusive = no clear call, values can overlap the other calls. The list comes from a sample in which actives are over-represented; it also holds similar structures and randomly drawn compounds.

Target: SUMO-conjugating enzyme UBC9 (Homo sapiens) (UniProt P63279)
Sequence (P63279 whole entry, looked up): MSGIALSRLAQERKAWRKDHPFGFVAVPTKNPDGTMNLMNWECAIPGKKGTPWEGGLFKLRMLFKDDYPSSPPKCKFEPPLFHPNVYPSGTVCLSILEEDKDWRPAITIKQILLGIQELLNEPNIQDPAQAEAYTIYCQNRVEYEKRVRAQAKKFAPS
Assay: inhibitors of in vitro SUMOylation cascade, primary screen, biochemical, HTRF, uHTS (AID 2006)
Settings: HTRF SUMOylation assay, SAE1/SAE2 + UBC9, in vitro; at 35 µM; active compounds read high

SMILES	inhibition
Cc1cccc(N2C(=O)NC(=O)/C(=C\c3cnn(-c4ccccc4)c3)C2=O)c1	-3.4% (inactive)
CC(c1ccccc1)(c1ccccc1)c1ccncc1	4.4% (inactive)
CC1CCC(N(C)C2CCN(C)CC2)CC1 (stereo not given)	9.4% (inactive)
O=C1NC(=O)N(c2ccccc2)C(=O)/C1=C/c1ccc([N+](=O)[O-])s1	51.6% (active)
COc1cccc(N2C(=O)NC(=O)/C(=C\c3ccc([N+](=O)[O-])s3)C2=O)c1	41.7% (inactive)
